HT1080 IDH1KD tx = HT-1080 IDH1 knockdown cell toxicity (counter line) | hit rate 2% among 360,000 | Potency, µM (highest dose often 46.1 µM), most hits filed as cytotoxic | AID 686971 | HT-1080 IDH1 knockdown viability, ATP luminescence, 48 h
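% activity derives from luminescence (CellTiter-Glo), normalised to DMSO and no-cell wells. HT-1080-IDH1KD cells, 750/well, had 48 h compound exposure at 37 °C.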
TDP1 cell CPT = DT40-hTDP1 cell growth loss with CPT; hit rate 12% among 420,000; chicken DT40 Tdp1-/-;hTDP1 cells + 20 nM CPT, ATP luminescence, 48 h; Potency, µM (series often up to 46.2 µM), hits mostly inhibitors; note: nearly all actives have a fitted effect of over 55% in size
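Cell growth measured by CellTiter-Glo luminescence after a minimum 48 h, 37 C compound exposure with 20 nM CPT in Tdp1-knockout DT40 cells stably expressing hTDP1, seeded 400/well; qHTS titration format.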
HT1080-NT tox = kills 2HG-producing HT-1080-NT fibrosarcoma cells; hit rate 1.6% among 360,000; HT-1080-NT fibrosarcoma viability, CellTiter-Glo ATP luminescence, 48 h; Potency, µM (series often up to 46.1 µM), hits mostly cytotoxic;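 note: NT is the 2HG producing partner of a matched IDH1 knockdown line; nearly all actives have a fitted effect of over 55% in size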
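Viability by CellTiter-Glo luminescence after 48 h compound exposure at 37C of HT-1080-NT cells (750/well, RPMI, 5% FBS). % activity scaled between DMSO wells and medium-only wells, then curve-fitted and categorized by curve class.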
DT40 TDP1 no CPT = qHTS for Inhibitors of human tyrosyl-DNA phosphodiesterase 1 (TDP1): qHTS in cells in absence of CPT; DT40 Tdp1-/- hTDP1 cells, no CPT, ATP luminescence, 48 h; Potency, µM (titrated, usually from 46.2 µM), most hits filed as inhibitors; hit rate 15% among 420,000; note: nearly all actives have a fitted effect of over 55% in size
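Stably hTDP1-transfected Tdp1-null chicken DT40 cells were treated with library compounds minus camptothecin and grown for at least 48 hr at 37 °C, after which cellular ATP was quantified by luminescence.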
IL1B secr inh = blocks inflammasome-driven IL-1 beta release; THP-1 LPS/ATP IL-1B secretion, AlphaLISA, 16 h; hits give low values; hit rate 4.7% among 360,000; activity change, % at 57.5 µM; AID 743279; in the data active = activity change below about -50%; inconclusive = mostly about -30% to -49%
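THP-1 cells pretreated 1 hr with compounds (up to 57.5 uM final), then stimulated with LPS (250 ng/mL final) plus ATP (1.25 mM final); secreted IL-1B measured by AlphaLISA after 16 hr, decreased signal indicating inhibition.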
Of the large screens only hits and unclear results are named; the others gave an inactive call. In the library only some 19% were active in any assay of this set; here they are far more common. Unless noted, calls come from the whole dose curve; as a rule, active = well fitted curve in the direction sought with a large enough effect; inconclusive = small, poorly fitted or top-dose-only effect, or another doubt; inactive = no such curve, though single readings can be large; an effect the other way counts as inactive or inconclusive.

Cc1ccc2cc3c(NC(=O)c4cccnc4)nn(C)c3nc2c1	DT40 TDP1 no CPT 13µM
C[C@@H]1CNCCN1S(=O)(=O)c1cccc2cnccc12	TDP1 cell CPT inconclusive, DT40 TDP1 no CPT 30µM (no result: HT1080 IDH1KD tx, HT1080-NT tox, IL1B secr inh)
CC(C)(C)C(=O)NCCN1C(=O)S/C(=C\c2ccc([N+](=O)[O-])cc2)C1=O	TDP1 cell CPT inconclusive, DT40 TDP1 no CPT 23.1µM, IL1B secr inh -73.0
Cc1cc(S(=O)(=O)Nc2ccc3c(c2)n(C)c(=O)n3C)ccc1F	TDP1 cell CPT 21µM, DT40 TDP1 no CPT 29µM
Cc1nn(C)c(NC(=O)c2ccccc2Cl)c1Br	IL1B secr inh inconclusive
Cc1cc(C(=O)N2CCCC(C(=O)c3ccc4ccccc4c3)C2)nn1C (stereo unspecified)	TDP1 cell CPT inconclusive, DT40 TDP1 no CPT 21µM
COCCCNC(=O)c1ccc(-c2nc(CS(=O)(=O)c3ccc(C)cc3)c(C)o2)cc1	TDP1 cell CPT inconclusive, DT40 TDP1 no CPT 16µM (no result: HT1080 IDH1KD tx, HT1080-NT tox, IL1B secr inh)
CCCC(=O)N1CC(=O)Nc2ccc(C)cc2C1c1ccccc1 (stereo unspecified)	none
O=C(Nc1nnc(Cc2ccccc2)s1)c1ccccc1	none
Cc1csc2nc(COc3ccc(NC(=O)c4ccccc4F)cc3)cc(=O)n12	none (no result: HT1080 IDH1KD tx, HT1080-NT tox, IL1B secr inh)
CCN(CC)CCCNc1oc(-c2cccc(Cl)c2)nc1C#N	HT1080 IDH1KD tx inconclusive, TDP1 cell CPT inconclusive, DT40 TDP1 no CPT 23.1µM
CC1CCCCC1NC(=O)c1c(O)nc2ccccn2c1=O (stereo unspecified)	TDP1 cell CPT inconclusive, HT1080-NT tox inconclusive, DT40 TDP1 no CPT 21µM
CC1CCCC(C)N1C(=O)COC(=O)c1cc(-c2cccs2)nn1-c1ccccc1 (stereo unspecified)	none
CCc1cccc(NC(=O)Cn2c(C(=O)OC)cc3occc32)c1	none (no result: HT1080 IDH1KD tx, HT1080-NT tox, IL1B secr inh)
COc1ccc(C(=O)COC(=O)c2ccc3c(c2)OCCO3)c(OC)c1	DT40 TDP1 no CPT inconclusive
O=C(N/N=C/c1cccc([N+](=O)[O-])c1O)c1cccs1	HT1080 IDH1KD tx inconclusive, TDP1 cell CPT 0.731µM, HT1080-NT tox inconclusive, DT40 TDP1 no CPT 1.03µM
Cc1ccc(NC(C(=O)c2ccccc2)c2ccccc2)cc1 (stereo unspecified)	HT1080 IDH1KD tx inconclusive, TDP1 cell CPT inconclusive, HT1080-NT tox 23µM, DT40 TDP1 no CPT 13µM, IL1B secr inh -73
CC(CC(=O)Nc1ccc2c(c1)c(=O)n(C)n2-c1ccccc1F)c1ccccc1 (stereo unspecified)	HT1080 IDH1KD tx 4.1µM, TDP1 cell CPT 6.5µM, HT1080-NT tox 7.3µM, DT40 TDP1 no CPT 5.8µM
Cc1c(N=C2NN=C(c3c[nH]c4ccccc34)CS2)c(=O)n(-c2ccccc2)n1C	none
COc1ccc(Nc2cc3n(c(=O)n2)CCc2cc(OC)c(OC)cc2-3)cc1	DT40 TDP1 no CPT inconclusive
O=C(O)c1ccc(CNC(=O)c2ccc(C(F)(F)F)cc2)cc1	none
Oc1ccc(C[C@@H]2CNCCN2CCc2cc(C(F)(F)F)cc(C(F)(F)F)c2)cc1	TDP1 cell CPT 23µM, HT1080-NT tox inconclusive, DT40 TDP1 no CPT inconclusive, IL1B secr inh -67
Cc1cc(C)n(-c2nc(NCCO)c3c4c(sc3n2)CCCC4)n1	TDP1 cell CPT inconclusive, DT40 TDP1 no CPT inconclusive
O=C(O)CC(C(=O)O)C(=Cc1ccccc1)c1ccccc1 (stereo unspecified)	none
O=C(NCC(c1cccs1)N1CCOCC1)c1ccccc1NS(=O)(=O)c1ccc(Cl)cc1 (stereo unspecified)	TDP1 cell CPT inconclusive, HT1080-NT tox inconclusive, DT40 TDP1 no CPT inconclusive
Cc1ccc(NC2=NC(c3ccc(F)cc3)n3c(nc(C)cc3=O)N2)c(C)c1 (stereo unspecified)	HT1080-NT tox inconclusive
CC(C)C(=O)N1CCN(c2ccc(NC(=O)c3ccc4c(c3)OCCO4)cc2)CC1	HT1080 IDH1KD tx inconclusive, HT1080-NT tox inconclusive
Brc1ccccc1/C=N/Nc1ccc2ccccc2n1	TDP1 cell CPT inconclusive, HT1080-NT tox inconclusive, DT40 TDP1 no CPT 16µM
O=C(CC1Sc2ccccc2NC1=O)Nc1ccccc1[N+](=O)[O-] (stereo unspecified)	DT40 TDP1 no CPT inconclusive
COc1cc(OC)cc(C(=O)NCC(=O)OCC(=O)/C=C2/N(C)c3ccccc3C2(C)C)c1	TDP1 cell CPT inconclusive, HT1080-NT tox inconclusive, DT40 TDP1 no CPT 16µM, IL1B secr inh -60
Cc1ccc(N(C(=O)Cn2nnc(-c3cccs3)n2)C(C(=O)NC2CCCC2)c2ccncc2)cc1 (stereo unspecified)	TDP1 cell CPT 23µM, DT40 TDP1 no CPT 21µM
O=C(NCc1ccc2c(c1)OCO2)c1nc(S(=O)(=O)Cc2ccccc2F)ncc1Cl	HT1080 IDH1KD tx inconclusive, TDP1 cell CPT 4.11µM, HT1080-NT tox 16.4µM, DT40 TDP1 no CPT 2.06µM, IL1B secr inh -99.5
N#Cc1ccc(-c2csc(NC(=O)/C=C/c3cccs3)n2)cc1	TDP1 cell CPT 13µM, DT40 TDP1 no CPT 10µM
CC(C)N(Cc1cn(C)nc1-c1cccc(Cl)c1)Cc1nccn1C	TDP1 cell CPT inconclusive, DT40 TDP1 no CPT inconclusive, IL1B secr inh inconclusive
COc1ccc(OC)c(S(=O)(=O)Nc2ccc(-c3ccc4nncn4n3)cc2)c1	HT1080 IDH1KD tx 16µM, TDP1 cell CPT 2.1µM, HT1080-NT tox 23µM, DT40 TDP1 no CPT 2.1µM
CCOc1ccccc1NC(=O)C(CC(C)C)NS(=O)(=O)c1ccc2c(c1)oc(=O)n2C (stereo unspecified)	none (no result: HT1080 IDH1KD tx, HT1080-NT tox, IL1B secr inh)
Cc1ccc(NC(=O)O/N=C/c2ccc(N(C)C)cc2)cc1	none
Cn1c(=O)n(Cc2ccc(F)cc2)c(=O)c2c1nc1n2CCCN1Cc1ccccc1	TDP1 cell CPT inconclusive, DT40 TDP1 no CPT 23µM, IL1B secr inh inconclusive
CCSc1nnc([C@H](Cc2ccccc2)NC(=O)OC(C)(C)C)o1	none
CCN1CCc2c(C#N)c(N3CCCCC3)nc(NCc3ccccc3)c2C1	HT1080 IDH1KD tx inconclusive, TDP1 cell CPT 20.6µM, HT1080-NT tox inconclusive, DT40 TDP1 no CPT 16.4µM
O=C(CSc1nnc(CNC(=O)c2ccccc2)o1)NCc1ccccc1Cl	none
CCN(CC(O)COCc1ccc(Cl)cc1)C1CCCCC1 (stereo unspecified)	DT40 TDP1 no CPT inconclusive
O=[N+]([O-])c1cccc(OCC(O)CN2CCN(S(=O)(=O)c3cc(Cl)ccc3Cl)CC2)c1 (stereo unspecified)	HT1080 IDH1KD tx inconclusive, DT40 TDP1 no CPT inconclusive, IL1B secr inh inconclusive
O=S(=O)(c1ccc(C(F)(F)F)cc1)N1CCN(c2nc(-c3cccs3)nc3ccccc23)CC1	none (no result: IL1B secr inh)
OCCOCCn1c(C2CCCN2c2nc(-c3ccc(F)cc3)cs2)nc2cc(C(F)(F)F)ccc21 (stereo unspecified)	TDP1 cell CPT 16µM, DT40 TDP1 no CPT inconclusive
